Screens as filed in PubChem BioAssay.
A selection: hits, their analogues and other compounds. The true share with any hit is near 2.3%.
FBPA coupling cs – qHTS Assay for Inhibitors of Fructose-1,6-bisphosphate Aldolase from Giardia Lamblia: Coupling assay counterscreen; coupling enzyme system counterscreen, AmpLite Red fluorescence; activity change, negative = inhibition, % at 58.2 µM, hits read low; 290,000 compounds, 0.67% hits; in the data active means activity change below about -30%
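Counterscreen of the coupled detection system alone, without aldolase: glyceraldehyde-3-phosphate coupling enzymes plus AmpLite Red readout. Compounds at 57.5 uM final, 10 min RT preincubation, 20 min RT reaction, fluorescence 525/598 nm.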
USP1 inh – Inhibitors of USP1/UAF1: Primary Screen; AID 743255, 2014; 390,000 compounds, 0.23% hits; Potency, µM (series often up to 57.1 µM), inactives show at the top dose activity change, negative = inhibition, most hits filed as inhibitors; recombinant USP1/UAF1, Ub-Rhodamine cleavage fluorescence; Ubiquitin carboxyl-terminal hydrolase 1 (Homo sapiens), O94782; further: potency means the concentration at half of the fitted maximal effect; nearly all actives have a fitted effect of over 60% in size
Target sequence (O94782 whole entry, looked up): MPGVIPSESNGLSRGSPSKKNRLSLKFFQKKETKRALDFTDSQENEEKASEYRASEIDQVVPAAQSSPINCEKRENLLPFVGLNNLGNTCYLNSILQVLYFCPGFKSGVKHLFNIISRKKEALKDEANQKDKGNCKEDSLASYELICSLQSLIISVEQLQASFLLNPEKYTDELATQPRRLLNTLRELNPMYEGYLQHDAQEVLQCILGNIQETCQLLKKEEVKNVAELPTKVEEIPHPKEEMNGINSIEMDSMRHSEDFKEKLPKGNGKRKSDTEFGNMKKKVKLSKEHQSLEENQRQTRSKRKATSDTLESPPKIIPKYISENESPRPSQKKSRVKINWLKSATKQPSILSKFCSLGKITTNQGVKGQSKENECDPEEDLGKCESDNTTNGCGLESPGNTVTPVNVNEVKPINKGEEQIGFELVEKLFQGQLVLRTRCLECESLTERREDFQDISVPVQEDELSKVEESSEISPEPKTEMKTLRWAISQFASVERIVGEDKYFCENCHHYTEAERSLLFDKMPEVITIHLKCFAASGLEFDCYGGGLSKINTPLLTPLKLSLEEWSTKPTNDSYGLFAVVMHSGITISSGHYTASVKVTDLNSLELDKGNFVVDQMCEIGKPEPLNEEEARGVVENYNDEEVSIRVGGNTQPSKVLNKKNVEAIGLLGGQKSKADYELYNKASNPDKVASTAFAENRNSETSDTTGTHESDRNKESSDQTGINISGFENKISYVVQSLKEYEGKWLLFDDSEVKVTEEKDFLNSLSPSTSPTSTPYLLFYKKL
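Step one: compound is pinned into 1nM USP1/UAF1 in HEPES pH 7.8 buffer with TCEP. Step two: 15 min room-temperature incubation. Step three: Ub-Rho (150nM final) starts cleavage, tracked by fluorescence over six one-minute reads.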
Tau ThT inhib – qHTS for Inhibitors of Tau Fibril Formation, Thioflavin T Binding; recombinant tau K18 P301L, heparin-induced fibrillization, ThT fluorescence; Potency, µM (doses to about 57.4 µM), for inactives: at the highest dose activity, negative = inhibition, usual class: inhibitors; 270,000 compounds, 2.1% hits; AID 1460, 2008; further: potency means the concentration at half of the fitted maximal effect; nearly all actives have a fitted effect of over 55% in size
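In this qHTS, human K18 P301L tau is incubated with compound and heparin for 6 hr at 37 C, and Thioflavin T fluorescence then reports fibril load.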
Tau fibril FP – qHTS for Inhibitors of Tau Fibril Formation, Fluorescence Polarization; Microtubule-associated protein tau (Homo sapiens), P10636; Potency, µM (highest dose often 57.7 µM), inactives show at the top dose activity, negative = inhibition, usual class: inhibitors; 280,000 compounds, 0.39% hits; AID 1468, 2008; K18 P301L tau heparin fibrillization, Alexa594 FP, 6 h; further: potency means the concentration at half of the fitted maximal effect; nearly all actives have a fitted effect of over 55% in size
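Quantitative HTS format: compounds meet 15 uM recombinant K18 P301L tau and Alexa 594-tau tracer in 100 mM sodium acetate pH 7; 20 uM heparin triggers fibrillization at 37 C over 6 hr; FP gives the signal.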
Tau fluor cs – Counterscreen qHTS for Inhibitors of Tau Fibril Formation, Fluorescence Polarization; tau K18 P301L Alexa594 fluorescence, heparin fibrillization; Potency, µM (highest dose often 57.7 µM), for the others: at the highest dose activity change, negative = decrease; 280,000 compounds, 0.93% hits; further: potency means the concentration at half of the fitted maximal effect; nearly all actives have a fitted effect of over 55% in size
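Human tau K18 P301L (15 uM unlabeled, 0.24 uM Alexa 594-labeled) in 100 mM sodium acetate pH 7 with 20 uM heparin, 6 hr at 37 C. ThT 30 uM added, 1 hr ambient; Alexa 594 FP and total fluorescence read at 555/632 nm.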
An asterisk follows results filed as active; ? = inconclusive; . = no result shown; [ ] = another dose, or the depositor's remark. Unless noted, the call rests on the fitted dose curve; in most records, active means well fitted curve in the direction sought with a large enough effect; inconclusive means small, poorly fitted or top-dose-only effect, or another doubt; inactive means no such curve, though single readings can be large; an effect the other way counts as inactive or inconclusive. On the % scale 0 is the no-effect control and ±100 the full control effect.

SMILES	FBPA coupling cs	USP1 inh	Tau ThT inhib	Tau fibril FP	Tau fluor cs
O=C1c2ccccc2-c2onc3ccc(N4CCCC4)c1c23	-50*	14µM*	8.9µM*	28µM*	10µM*[quencher]
Cn1c(=O)c2[nH]c(N=Nc3ccc(N)cc3N)nc2n(C)c1=O	-8	-24%	14µM*	-9%	?
CCC(C)(C)C1CCC(NC(=O)N2CCN(c3ccccc3O)CC2)CC1 (stereo not drawn)	1	-13%	.	.	.
COc1cc(/C=C/c2ccc(O)cc2)cc(OC)c1	-1	-7%	?	2%	16µM*[quencher]
CCN(c1ccccc1)S(=O)(=O)c1ccc(Cl)c(NC(=O)COC(=O)c2cc(O)c3ccccc3c2O)c1	-31*	.	11µM*	?	8.9µM*[quencher]
Cc1ccccc1NC(=O)c1c(NC(=O)C(F)(F)F)sc2c1CCCCC2	.	-2%	?	?	?
COc1ccc(/C=C2\CCC/C(=C\C=N\N(C)C)C2=O)cc1	2	?	2.5µM*	0%	-29%
COc1cc2cc(CN(Cc3nnnn3Cc3ccco3)C3CCCCC3)c(=O)[nH]c2cc1OC	-33*	-24%	16µM*	?	?
CCOC(=O)c1cnc2ccc(OC)cc2c1NCCc1ccccc1	.	?	?	4%	-13%
CCOC(=O)C1CCN(C2=C(NS(=O)(=O)c3ccc(Br)cc3)C(=O)c3ccccc3C2=O)CC1	-33*	?	.	.	.
CCC(C(=O)NCCC(C)C)N(C(=O)Cn1nnc(-c2ccc(C)cc2)n1)c1cccc(O)c1 (stereo not drawn)	.	-11%	-2%	?	-15%
Cc1cc(-c2nn(-c3ccccc3)cc2/C=C2\SC(N)=NC2=O)ccc1OC(C)C	-1	-20%	-1%	3.2µM*	?
CC/C=C\C/C=C\C/C=C\C/C=C\C/C=C\C/C=C\CCC(=O)NCCO	-1	.	-6%	11%	-5%
CCc1ccc(/C=N/NC(=O)c2ccccn2)cc1	4	-5%	-7%	1%	4%
OC[C@@H]1[C@@H](c2ccc(F)cc2)C(c2ccc(F)cc2)=NN1c1ccccc1	-1	.	?	-1%[81.3 µM]	28µM*[quencher]
CCCSc1nc(O)c(C(c2ccc(OC)c(O)c2)c2c(O)nc(SCCC)n(C)c2=O)c(=O)n1C	17	-17%	4µM*	?	-16%
NS(=O)(=O)c1cccc(NC(=O)c2cccc(S(=O)(=O)N3CCCCCC3)c2)c1	.	-17%	.	.	.
COc1cc(/C=C/c2ccc3c(Br)cc(Br)c(O)c3n2)ccc1O	0	-10%	3.5µM*	1%	5µM*[quencher]
CCOC(=O)C1CCN(CCC(=O)Nc2ccc(Br)c(C)c2)CC1	0	-11%	2%	8%	1%
CCN1C(=O)c2ccccc2S(=O)c2ccc(C(=O)N3CCN(c4ccc(F)cc4)CC3)cc21 (stereo not drawn)	.	-8%	-15%	5%	-17%
CCOC(=O)c1c(C)c(C)n(Cc2cccc(OC)c2OC)c1C	0	-14%	25µM*	?	-27%
CCOC(=O)CC1C(=O)NCCN1c1nc2ccc(C)cn2c(=O)c1/C=C1\SC(=S)N(CC(C)C)C1=O (stereo not drawn)	-5	13µM*	?	2%	-10%
CCc1ccc(Nc2cc(C(=O)NCCCN(C)c3ccccc3)c3ccccc3n2)cc1	.	-20%	-8%	1%	?
O=c1cc(O)c2sc(Nc3cccc(C(F)(F)F)c3)nc2[nH]1	-1	3%	19%	-11%	7%
CCCCOC(=O)c1ccc(NC(=O)C2(c3cccs3)CCOCC2)cc1	.	-15%	-8%	-14%	?
SMILES	FBPA coupling cs	USP1 inh	Tau ThT inhib	Tau fibril FP	Tau fluor cs
O=c1[nH]cc(N=Cc2cc(Cl)cc(Cl)c2O)c(=O)[nH]1	2	?	.	.	.
O=C(O)CC(NS(=O)(=O)c1ccc(Br)s1)c1ccccc1 (stereo not drawn)	.	-11%	4%	-1%	4%
CN1CCN(c2ccc(NC(=O)c3sc4ccccc4c3Cl)cc2)CC1	2	-14%	5µM*	4%	?
Cc1ccc(Cn2cc(CCC(=O)NC3CCC(C)CC3)c3ccccc32)cc1 (stereo not drawn)	.	-13%	-2%	3%	-6%
CC(C)CCNC(=O)c1cn(CC(C)C)c(=O)c2c1c1ccccc1n2C	2	-12%	.	.	.
COc1ccccc1N1CCN(c2ncnc3nc[nH]c23)CC1	3	-22%	-13%	3%	-6%
Cc1ccc(NC(=S)NCCSc2ccc(Cl)cc2)cc1	0	-10%	-10%	?	?
COCCNC(=O)CSc1nc2ccc(N3CCOCC3)cc2c(=O)n1CCc1ccccc1	-44*	-6%	?	-1%	-21%
COc1cc(/C=N/NC(=O)/C(=C\c2ccc([N+](=O)[O-])cc2)NC(=O)c2ccccc2)cc(OC)c1O	-3	-10%	28µM*	15%	?
CCN1C(C)=C(C(=O)OC)C(c2ccccc2)N2C(=O)[C@](O)(C(=O)OC)C(c3ccccc3)C(C(=O)c3ccccc3)=C12 (stereo partly drawn)	1	.	?	0%[11.6 µM]	-16%[11.6 µM]
O=C1CC(Nc2ccc(N3CCOCC3)cc2)C(=O)N1c1ccccc1F (stereo not drawn)	-2	-20%	14µM*	-5%	-27%
CCOC(=O)C1CCN(C(=O)Cn2c(-c3cccs3)cc3cc(Cl)ccc32)CC1	.	-23%	-10%	11%	-18%
COc1ccccc1C(=O)Nc1cc(Cl)ccc1O	0	1%	-9%	6%	-7%
CCOC(=O)C1CCN(C(=O)Nc2ccc3c(c2)nc(C)n3C)CC1	-5	-8%	-19%	-7%	-7%
O=C(CSc1nc(-c2ccc(F)cc2)[nH]c1-c1ccc(F)cc1)Nc1ccc2c(c1)OCCO2	.	-27%	?	-14%	8.9µM*[quencher]
O=C(O)CC/C(=N\Nc1ccc(S(=O)(=O)N2CCOCC2)cc1[N+](=O)[O-])c1cccs1	10	-17%	11µM*	6%	-17%
COc1ccc(NC(=O)CN2C(=O)C3(SCC(=O)N3c3ccccc3)c3ccccc32)cc1Cl (stereo not drawn)	.	-15%	2%	?	?
Cc1ccc(Cl)c2sc(NC(=O)CS(=O)(=O)c3ccc(Cl)cc3)nc12	.	2%	1%	11µM*	?
O=C(Nc1ccc(-c2csc(Nc3cccc(C(F)(F)F)c3)n2)cc1)c1cc([N+](=O)[O-])cc(C(F)(F)F)c1	0	-22%	?	9%	3.5µM*[quencher]
Clc1ccc(N=c2ssnc2Cl)nc1	1	-7%	-8%	-7%	-9%
CCOC(=O)c1ccc(NC(=O)c2cccc(S(=O)(=O)N3c4ccccc4CC3C)c2)s1 (stereo not drawn)	-5	-22%	-6%	8.9µM*	?
CCC1Cc2c(nc(N)c3c(N)nc(N4CCCCC4)c(C#N)c23)O1 (stereo not drawn)	-20	-25%	?	15%	16µM*[quencher]
